Results from PubChem BioAssay (NCI).
About 83,000 compounds went through this panel and 20% of them were active in at least one assay; those are over-represented in the sample as a whole.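 Cells were grown in 96-well plates and exposed to the test compound at a single concentration for 48 hours; results are reported as percent growth, with values below 10 considered active.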 Active and inactive are the calls of the source.

Legend:
Assay in all cases: NCI-60 one-dose screen, 48 h (100 = growth as untreated, 0 = no growth, -100 = all killed)
Conditions in all cases: 10 µM
DU-145 prostate = system: DU-145 prostate
K-562 leukemia = system: K-562 leukemia
MALME-3M melanoma = system: MALME-3M melanoma
MDA-MB-231 breast = system: MDA-MB-231 breast
RXF 393 renal = system: RXF 393 renal
SF-268 CNS = system: SF-268 CNS
SF-295 CNS = system: SF-295 CNS
SF-539 CNS = system: SF-539 CNS
UACC-257 melanoma = system: UACC-257 melanoma
HT29 colon = system: HT29 colon
SNB-75 CNS = system: SNB-75 CNS
SNB-19 CNS = system: SNB-19 CNS
U251 CNS = system: U251 CNS
PC-3 prostate = system: PC-3 prostate
SK-MEL-5 melanoma = system: SK-MEL-5 melanoma
UACC-62 melanoma = system: UACC-62 melanoma
LOX IMVI melanoma = system: LOX IMVI melanoma
SK-MEL-28 melanoma = system: SK-MEL-28 melanoma
M14 melanoma = system: M14 melanoma
HCT-15 colon = system: HCT-15 colon

Measured: growth

Cc1cc(C)nc(NS(=O)(=O)c2ccc(Nc3nc4nc(NCc5ccccc5)nc(-c5ccc(O)cc5)c4c(=O)[nH]3)cc2)n1
active: MALME-3M melanoma -12.6% | RXF 393 renal -1.77% | PC-3 prostate 1.02% | SK-MEL-5 melanoma 4.9%
inactive: DU-145 prostate 33% | K-562 leukemia 37.8% | MDA-MB-231 breast 29.2% | SF-268 CNS 27.8% | SF-295 CNS 27.3% | SF-539 CNS 39.9% | UACC-257 melanoma 66.1% | HT29 colon 32.2% | SNB-75 CNS 48.2% | SNB-19 CNS 28.2% | U251 CNS 11.9% | UACC-62 melanoma 21.8% | LOX IMVI melanoma 23.4% | SK-MEL-28 melanoma 32.7%

COc1ccc(/C(C#N)=C/c2ccccc2OC)cc1
inactive: DU-145 prostate 68.1% | K-562 leukemia 21% | MALME-3M melanoma 19.9% | MDA-MB-231 breast 56.2% | RXF 393 renal 25.5% | SF-268 CNS 60.7% | SF-295 CNS 22.9% | SF-539 CNS 42.2% | UACC-257 melanoma 47.8% | M14 melanoma 20.7% | SNB-75 CNS 28.4% | SNB-19 CNS 51.9% | PC-3 prostate 55.6% | UACC-62 melanoma 41.6% | LOX IMVI melanoma 37.2% | SK-MEL-28 melanoma 51.8%
active: HT29 colon 6.29% | SK-MEL-5 melanoma 9.12%

CN(C)CCCSc1ccccc1NC1=C(Cl)C(=O)C(Nc2ccccc2SCCCN(C)C)=C(Cl)C1=O
active: K-562 leukemia -18.8% | MALME-3M melanoma -28.8% | LOX IMVI melanoma -81.7%
inactive: DU-145 prostate 87.4% | MDA-MB-231 breast 44.9% | RXF 393 renal 45.8% | SF-268 CNS 43.7% | SF-295 CNS 101% | SF-539 CNS 42.8% | UACC-257 melanoma 85% | HCT-15 colon 72.1% | HT29 colon 22.7% | SNB-75 CNS 105% | SNB-19 CNS 90.6% | U251 CNS 23% | PC-3 prostate 42.8% | SK-MEL-5 melanoma 91.1% | UACC-62 melanoma 60.7% | SK-MEL-28 melanoma 104%

O=C1CC(SC(=S)C2CCCC2=O)C(=O)N1 (stereo not drawn)
inactive: DU-145 prostate 108% | K-562 leukemia 98% | MALME-3M melanoma 104% | MDA-MB-231 breast 105% | RXF 393 renal 115% | SF-268 CNS 102% | SF-295 CNS 104% | SF-539 CNS 104% | UACC-257 melanoma 90.4% | HCT-15 colon 98.1% | HT29 colon 103% | SNB-75 CNS 105% | SNB-19 CNS 94.7% | U251 CNS 97.1% | PC-3 prostate 97.1% | SK-MEL-5 melanoma 103% | LOX IMVI melanoma 97.5% | SK-MEL-28 melanoma 113%

COc1ccccc1-n1c(-c2sc(NC(C)=O)nc2C)n[nH]c1=S
inactive: DU-145 prostate 119% | K-562 leukemia 101% | MALME-3M melanoma 104% | MDA-MB-231 breast 106% | RXF 393 renal 107% | SF-268 CNS 94.9% | SF-295 CNS 83.2% | SF-539 CNS 103% | UACC-257 melanoma 114% | HCT-15 colon 94.9% | HT29 colon 104% | SNB-75 CNS 86.4% | SNB-19 CNS 103% | PC-3 prostate 95.9% | SK-MEL-5 melanoma 105% | LOX IMVI melanoma 97.5% | SK-MEL-28 melanoma 117%

COc1ccc(-c2nn(-c3cccc(Cl)c3)cc2-c2cc(-c3ccccc3)[nH]c(=O)c2C#N)cc1
active: MDA-MB-231 breast -8.6% | RXF 393 renal -25.6% | SF-295 CNS -36% | SF-539 CNS -45.9%
inactive: DU-145 prostate 47.1% | K-562 leukemia 44.9% | MALME-3M melanoma 24.7% | SF-268 CNS 34.8% | UACC-257 melanoma 75.5% | HCT-15 colon 63.8% | HT29 colon 55.6% | SNB-75 CNS 38.4% | SNB-19 CNS 45.2% | PC-3 prostate 71.6% | SK-MEL-5 melanoma 39.9% | UACC-62 melanoma 35% | LOX IMVI melanoma 55.6% | SK-MEL-28 melanoma 71%

COc1ccc(Cl)cc1Nc1nc(C(F)(F)F)ccc1C(=O)N/N=C/c1cc(OC)c(OC)c(OC)c1
active: MALME-3M melanoma -6.88% | MDA-MB-231 breast -5.79% | RXF 393 renal -10.2% | SF-268 CNS 8.43% | PC-3 prostate 6.2% | UACC-62 melanoma -48% | LOX IMVI melanoma -61.5%
inactive: DU-145 prostate 38.4% | K-562 leukemia 24.1% | SF-295 CNS 19.8% | SF-539 CNS 17.1% | UACC-257 melanoma 54.8% | HCT-15 colon 23.7% | HT29 colon 32% | SNB-75 CNS 32.6% | SNB-19 CNS 38.9% | U251 CNS 16.3% | SK-MEL-5 melanoma 18.8% | SK-MEL-28 melanoma 30.2%

CC(CN(C)C)Oc1ccccc1NC1=C(Cl)C(=O)C(Nc2ccccc2OC(C)CN(C)C)=C(Cl)C1=O (stereo not drawn)
active: DU-145 prostate -99.3% | K-562 leukemia -11.2% | MALME-3M melanoma -76.6% | MDA-MB-231 breast -77.5% | RXF 393 renal -90.7% | SF-268 CNS -81.8% | SF-539 CNS -98% | UACC-257 melanoma -91.8% | HCT-15 colon -79% | HT29 colon -70.1% | SNB-19 CNS 3.85% | U251 CNS -84.2% | PC-3 prostate 3.47% | SK-MEL-5 melanoma -95.8% | LOX IMVI melanoma -80.6% | SK-MEL-28 melanoma -64.9%
inactive: SF-295 CNS 30.6% | SNB-75 CNS 35%

CCN1CCN(CCC(=O)Nc2cccc(-n3cc(-c4ccncc4)c(-c4ccc(Cl)c(OC)c4)n3)c2)CC1
inactive: DU-145 prostate 12.4% | SF-268 CNS 35.4% | HCT-15 colon 13.7% | SNB-19 CNS 39.4% | PC-3 prostate 16.5%
active: K-562 leukemia -34% | MALME-3M melanoma -63.6% | MDA-MB-231 breast 4.87% | RXF 393 renal -7.05% | SF-295 CNS 9.42% | SF-539 CNS -51.9% | UACC-257 melanoma -85.5% | HT29 colon -23.4% | SNB-75 CNS 9.22% | U251 CNS -7.85% | SK-MEL-5 melanoma -3.03% | UACC-62 melanoma -17% | LOX IMVI melanoma -47.5%
